According to PubChem BioAssay (NCATS):
Inconclusive results are not listed. Some structures have more than one record in an assay (separate samples or runs), and their calls can disagree. Calls of active or inactive are those of the source. The call rests on the fitted dose curve; in most records, active means well fitted inhibition curve with a large enough effect; inconclusive means small, poorly fitted or top-dose-only effect; inactive means no such curve, though single readings can be large or run the other way.

What follows are compounds tested against Cytochrome P450 3A4 (Homo sapiens) (UniProt P08684) (assay: qHTS Assay for Inhibitors and Substrates of Cytochrome P450 3A4 (AID 884; further: nearly all actives have a fitted effect of over 50% in size)). Conditions: recombinant CYP3A4, Luciferin-PPXE luminescence; series mostly up to 57.1 µM; activity change, negative = inhibition: at the top concentration.
Procedure: NIH Molecular Libraries Screening Centers Network [MLSCN]
NIH Chemical Genomics Center [NCGC]
The P450 gene superfamily is involved in the metabolism and clearance of xenobiotics. This assay used human CYP3A4 to measure the dealkylation of luciferin-6' phenylpiperazinylyl (Luciferin-PPXE; […]) to luciferin. The luciferin is then measured by luminescence after the addition of a luciferase detection reagent. Luciferin-PPXE concentration in the assay was equal to its KM for CYP3A4. Inhibitors and some substrates limit the production of luciferin, and decrease measured luminescence.
NCGC Assay Protocol Summary:
Two uL of enzyme and substrate mix (final concentrations: 20nM CYP3A4, 25uM Luciferin-PPXE, 200mM KPO4) were dispensed into a white, solid bottom 1536-well microtiter plate. 23nL of compound was transferred by a pin tool. The plate was incubated at RT for 10 min. Two uL of an NADPH regeneration solution (Promega supplied reagent) was dispensed and the reaction was allowed to continue for 60 min at RT. Then the reaction was stopped by reconstituted luciferin detection buffer. After another 20 min of incubation the plate was read on the ViewLux (Perkin Elmer) at 60 sec exposure and 2x2 binning. This protocol was carried out with Promega-Glo reagents and further information can be found at http://www.promega.com/tbs/tb325/tb325.pdf. Data were normalized to the to AC100 inhibition (57 uM ketoconazole).
Keywords: P450, CYP3A4, Luciferase, MLSMR, MLSCN, NIH Roadmap, qHTS, NCGC
On the % scale 0 is the no-effect control and ±100 the full control effect; potency means the concentration at half of the fitted maximal effect.

Chain of Cytochrome P450 3A4 (Homo sapiens) (P08684 whole entry, looked up): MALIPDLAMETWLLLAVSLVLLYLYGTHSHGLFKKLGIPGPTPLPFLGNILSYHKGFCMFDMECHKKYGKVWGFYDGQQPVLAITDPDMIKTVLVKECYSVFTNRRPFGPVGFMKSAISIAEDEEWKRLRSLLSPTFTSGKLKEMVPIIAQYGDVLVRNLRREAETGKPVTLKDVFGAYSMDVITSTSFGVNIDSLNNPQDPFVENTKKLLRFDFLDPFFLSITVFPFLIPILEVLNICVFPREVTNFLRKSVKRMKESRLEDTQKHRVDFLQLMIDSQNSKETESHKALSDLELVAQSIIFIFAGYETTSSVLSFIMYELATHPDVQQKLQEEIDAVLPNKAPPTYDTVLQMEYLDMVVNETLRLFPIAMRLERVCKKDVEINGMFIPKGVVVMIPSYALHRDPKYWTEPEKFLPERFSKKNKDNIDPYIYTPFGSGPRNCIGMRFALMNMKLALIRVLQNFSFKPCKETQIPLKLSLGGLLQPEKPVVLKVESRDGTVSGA

Structure (SMILES)	Potency	activity change, negative = inhibition
COc1ccc(C(=O)c2c(C)n(CCN3CCOCC3)c3cc(I)ccc23)cc1	5.01 µM (active)	
CCOCCOC(C)=O		-14.9% (inactive)
O=C(O)CC[N+](=O)[O-]		-19.8% (inactive)
OCCCBr		-4.33% (inactive)
O=C(O)COc1ccccc1		-10.5% (inactive)
CCCCc1ccc(C(=O)O)nc1		-25% (inactive)
O=[N+]([O-])c1cc([N+](=O)[O-])c2ccccc2c1		-17% (inactive)
C=CC(=O)NCNC(=O)C=C		-19.5% (inactive)
O=C(O)C(Cl)Cl		-5.95% (inactive)
Cc1nccc2c1[nH]c1ccccc12	3.98 µM (active)	
Nc1ccc([N+](=O)[O-])cc1		-15% (inactive)
O=[N+]([O-])c1c(Cl)c(Cl)cc(Cl)c1Cl		-8.19% (inactive)
CCCCCCCCCCCCCCCC[N+](C)(C)C		-21.2% (inactive)
CN(C)[C@@H]1C(=O)C(C(N)=O)=C(O)[C@@]2(O)C(=O)C3=C(O)c4c(O)cccc4[C@@](C)(O)[C@H]3[C@H](O)[C@@H]12		13.6% (inactive)
CC[C@@H]1C(=O)OC[C@@H]1Cc1cncn1C	12.6 µM (active)	
O=C(O)CCCOc1ccc(Cl)cc1Cl		-13% (inactive)
CN(C)NC(=O)CCC(=O)O		-8.92% (inactive)
COc1ccc(C(c2ccc(OC)cc2)C(Cl)(Cl)Cl)cc1	inactive	
CC[C@@]1(O)C(=O)OCc2c1cc1n(c2=O)Cc2cc3ccccc3nc2-1	6.31 µM (active) and inactive	
CCCCCCCCc1ccc(O)cc1		-8.32% (inactive)
C1CCC(NC2CCCCC2)CC1	inactive	
O=C1CCCN1CC#CCN1CCCC1		-3.5% (inactive)
Cc1cc(O)ccc1Cl		-27.9% (inactive)
O=C(N[C@H]1CN2CCC1CC2)c1ccc(Cl)cc1		-7.71% (inactive)
Nc1ccc(Cl)cc1		-11.6% (inactive)
C#CC1(O)CCC2C3CCC4=CC(=O)CCC4(C)C3CCC21C (stereo not drawn)		-14.1% (inactive)
NCCc1c[nH]c2ccccc12	inactive	
CNCCc1c[nH]c2ccc(O)cc12		-11.9% (inactive)
